# Inconclusive results are not listed. A call without a number means that no potency is given here. Unmarked numbers belong to inactive results. Activity calls are given as the source filed them. Unless noted, calls come from the whole dose curve; as a rule, active = well fitted curve in the direction sought with a large enough effect in the repeat runs; inconclusive = weak or mixed curves; inactive = no such curve, though single readings can be large; an effect the other way counts as inactive or inconclusive.
# What was measured:
# [1] = qHTS assay to identify small molecule antagonists of the estrogen related receptor (ERR) signaling pathway from Tox21 library - cell viability counter screen (AID 1224834); note: nearly all actives have a fitted effect of over 30% in size; note: potency is the fitted concentration of half-maximal effect
# In short: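 After 17.5 h of compound exposure at 37 C, ERR cells are incubated with CellTiter-Fluor for 30 min and fluorescence intensity serves as the viability measure.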
# [2] = biological target: Luciferin 4-monooxygenase (Photinus pyralis) (UniProt P08659); experiment: qHTS assay to identify small molecule inhibitors of firefly luciferase (AID 1224835); note: nearly all actives have a fitted effect of over 25% in size; note: potency is the fitted concentration of half-maximal effect
# In short: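 Biochemical qHTS: compounds run as interplate titrations against purified firefly enzyme, with D-luciferin and ATP each at its KM concentration. Light output recorded by CCD imaging.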
# [3] = qHTS assay to identify small molecule agonists of the constitutive androstane receptor (CAR) signaling pathway - cell viability counter screen (AID 1224836); note: nearly all actives have a fitted effect of over 45% in size; note: potency is the fitted concentration of half-maximal effect
# In short: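 HepG2-CYP2B6-hCAR, 2500 cells/well, 4 h pre-incubation; cpd 15 conc + PK11195 0.75 uM final; 23 h, 37 C/5% CO2; CellTiter-Fluor, fluorescence.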
# [4] = qHTS assay to identify small molecule antagonists of the constitutive androstane receptor (CAR) signaling pathway - cell viability counter screen (AID 1224837); note: nearly all actives have a fitted effect of over 45% in size; note: potency is the fitted concentration of half-maximal effect
# In short: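 Counter screen run in HepG2-CYP2B6-hCAR cells: 4 hr settle, compound titration (15 concentrations) with 50 nM CITCO, 23 hr at 37 C/5% CO2, CellTiter-Fluor fluorescence.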
# [5] = biological target: Nuclear receptor subfamily 1 group I member 3 (Homo sapiens) (UniProt Q14994); experiment: qHTS assay to identify small molecule antagonists of the constitutive androstane receptor (CAR) signaling pathway (AID 1224838);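 note: HepG2 cells stably expressing hCAR with CYP2B6 luciferase reporter stimulated by CITCO; nearly all actives have a fitted effect of over 40% in size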; note: potency is the fitted concentration of half-maximal effect
# In short: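 Cell line: HepG2 double-stable for hCAR and CYP2B6-2.2kb reporter. Agonist: CITCO, 50 nM final. Compounds: 15 concentrations, 24 h, 37 C. Detection: ONE-Glo luminescence.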
# [6] = biological target: Nuclear receptor subfamily 1 group I member 3 (Homo sapiens) (UniProt Q14994); experiment: qHTS assay to identify small molecule agonists of the constitutive androstane receptor (CAR) signaling pathway (AID 1224839); note: nearly all actives have a fitted effect of over 15% in size; note: potency is the fitted concentration of half-maximal effect;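 for activation: HepG2 cells stably carrying human CAR and a CYP2B6 luciferase reporter; series mostly up to about 92 µM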
# In short: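 HepG2-CYP2B6-hCAR cells, 2500/well, 4 h pre-incubation; compounds 15 conc.; PK11195 0.75 uM final; 24 h, 37 C/5% CO2; ONE-Glo luciferase read.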
# [7] = qHTS assay to identify small molecule antagonists of the estrogen related receptor signaling pathway with the pleiotropic PPARgamma coactivator (PGC) from Tox21 10K library - cell viability counter screen (AID 1224840; active = well fitted cell-killing curve with a large enough effect in the repeat runs, not every such curve was filed as active; note: nearly all actives have a fitted effect of over 40% in size; note: potency is the fitted concentration of half-maximal effect)
# In short: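 Following seeding of 2,000 PGC/ERR cells/well and 6 hours' incubation, test compounds were delivered in DMSO. The plates then sat 17.5 hours at 37 C before a fluorogenic live-cell protease reagent (CellTiter-Fluor) was read after 30 min.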
# [8] = biological target: Thyrotropin receptor (Homo sapiens) (UniProt P16473); experiment: qHTS assay to identify small molecule agonists of the thyroid stimulating hormone receptor (TSHR) signaling pathway (AID 1224843; calls by dose curve; note: nearly all actives have a fitted effect of over 45% in size; note: potency is the fitted concentration of half-maximal effect)
# In short: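 Steps: seed 800 TSHR-HEK293 cells per well; add test compound and hold 30 min at ambient temperature; dispense cAMP-d2 then anti-cAMP cryptate; incubate 1 h at ambient; measure fluorescence intensity.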
# [9] = qHTS assay to identify small molecule agonists of the hypoxia (HIF-1) signaling pathway - cell viability counter screen (AID 1224844; calls by dose curve; note: nearly all actives have a fitted effect of over 50% in size; note: potency is the fitted concentration of half-maximal effect)
# In short: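 Cells (HRE-bla ME-180, 2,000 per well) sat 5 hrs at 37C, got compound for 17 hrs, were read for CCF4-AM FRET, and were finally lysed with CellTiter-Glo for a 30 min room-temperature luminescence read.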
# [10] = qHTS assay to identify small molecule agonists of H2AX - cell viability counter screen (AID 1224847; calls by dose curve; note: nearly all actives have a fitted effect of over 30% in size; note: potency is the fitted concentration of half-maximal effect)
# In short: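 Cells plated first: CHO-K1, 1000 per well in 10% FBS medium, incubated overnight at 37C. Then 15-point compound titration added (final DMSO 0.76%) for 3 hr. Finally CellTiter-Glo added and luminescence read.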
# [11] = system: estrogen-related receptor alpha (ERRalpha) with PGC-1alpha coactivator, human; experiment: qHTS assay to identify small molecule antagonists of the estrogen related receptor signaling pathway with the pleiotropic PPARgamma coactivator (PGC) (AID 1224821; calls by dose curve; note: potency is the fitted concentration of half-maximal effect; nearly all actives have a fitted effect of over 50% in size)
# In short: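 Cells engineered for PGC/ERR signalling (line from NTP) were plated 6 h at 37 C/5% CO2, then exposed to DMSO-dissolved compound for 18 h at 37 C. Luciferase activity was read by One-Glo luminescence after 30 min at room temperature.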
# [12] = qHTS assay to identify small molecule agonists of the estrogen related receptor signaling pathway with the pleiotropic PPARgamma coactivator (PGC) (AID 1224823)
# In short: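 PGC/ERR reporter cells were seeded, rested 6 h at 37 C/5% CO2, then exposed to compounds in DMSO by pin transfer for 18 h at 37 C. Luciferase activity was read as luminescence after One-Glo reagent and 30 min at room temperature.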
# [13] = qHTS assay to identify small molecule agonists of the estrogen related receptor signaling pathway with the pleiotropic PPARgamma coactivator (PGC) from Tox21 10K library (AID 1224842); note: nearly all actives have a fitted effect of over 15% in size
# In short: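 PGC/ERR reporter cell line, 2,000 cells per well, incubated 6 h at 37 C before 23 nL compound in DMSO was added. After 18 h at 37 C, One-Glo luminescence read following 30 min at room temperature.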
# [14] = qHTS assay to identify small molecule agonists of H2AX (AID 1224845; active = well fitted activation curve with a large enough effect in the signal ratio in the repeat runs, not every such curve was filed as active; the % refers to the signal ratio; note: potency is the fitted concentration of half-maximal effect)
# In short: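 Wild-type CHO-K1 cells, plated overnight, exposed 3hr at 37C to 15 concentrations (0.76% DMSO final). Lysed, then HTRF anti-pH2AX (S139) cryptate and anti-H2AX-d2 antibodies, 24 hr room temperature; 665/620 nm emission read.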
# [15] = qHTS assay to identify small molecule agonists of the hypoxia (HIF-1) signaling pathway (AID 1224846; active = well fitted activation curve with a large enough effect in the signal ratio in the repeat runs, not every such curve was filed as active; the % refers to the signal ratio)
# In short: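 A low-serum medium (0.5% dialyzed FBS) holding 2,000 HRE-bla ME-180 cells per well is preincubated for 5 hrs, dosed with compounds by pintool, and kept a further 17 hrs at 37C, 5% CO2 before CCF4-AM FRET detection of beta-lactamase.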
# [16] = qHTS assay to identify small molecule antagonists of the estrogen related receptor signaling pathway with the pleiotropic PPARgamma coactivator (PGC) from Tox21 10K library (AID 1224841; call rule not given here; note: series mostly up to about 92 µM; actives are mostly falling curves and most rising ones were filed inactive; nearly all actives have a fitted effect of over 50% in size)
# In short: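 qHTS antagonist format: PGC/ERR cells, 2k/well, compound in DMSO by pin transfer after 6 h attachment, 18 h treatment at 37 C, One-Glo luminescence read at 30 min.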
# Sequence of Luciferin 4-monooxygenase (Photinus pyralis) (P08659 whole entry, looked up): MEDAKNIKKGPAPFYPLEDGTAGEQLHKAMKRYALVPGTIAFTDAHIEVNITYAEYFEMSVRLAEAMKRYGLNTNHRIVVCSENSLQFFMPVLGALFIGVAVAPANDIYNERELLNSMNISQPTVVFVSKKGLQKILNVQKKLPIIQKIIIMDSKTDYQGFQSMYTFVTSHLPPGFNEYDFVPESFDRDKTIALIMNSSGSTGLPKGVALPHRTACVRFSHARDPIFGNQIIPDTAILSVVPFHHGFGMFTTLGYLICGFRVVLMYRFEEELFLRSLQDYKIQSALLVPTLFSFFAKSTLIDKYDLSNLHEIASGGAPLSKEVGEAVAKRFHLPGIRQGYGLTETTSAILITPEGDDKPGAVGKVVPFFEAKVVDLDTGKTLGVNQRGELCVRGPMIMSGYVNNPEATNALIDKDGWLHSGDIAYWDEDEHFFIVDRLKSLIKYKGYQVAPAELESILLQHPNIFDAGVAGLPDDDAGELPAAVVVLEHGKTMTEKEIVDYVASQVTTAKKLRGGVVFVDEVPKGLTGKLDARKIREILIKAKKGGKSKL
# Sequence of Nuclear receptor subfamily 1 group I member 3 (Homo sapiens) (Q14994 whole entry, looked up): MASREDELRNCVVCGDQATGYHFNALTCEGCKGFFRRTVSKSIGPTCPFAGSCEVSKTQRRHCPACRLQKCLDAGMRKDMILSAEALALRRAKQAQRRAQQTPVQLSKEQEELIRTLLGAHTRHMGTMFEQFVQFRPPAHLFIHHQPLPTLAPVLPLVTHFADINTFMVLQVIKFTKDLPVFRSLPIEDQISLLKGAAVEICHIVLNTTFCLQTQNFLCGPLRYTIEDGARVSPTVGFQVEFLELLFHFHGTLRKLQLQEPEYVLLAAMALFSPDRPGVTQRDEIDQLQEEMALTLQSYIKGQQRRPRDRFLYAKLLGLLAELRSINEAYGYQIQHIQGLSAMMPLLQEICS
# Sequence of Thyrotropin receptor (Homo sapiens) (P16473 whole entry, looked up): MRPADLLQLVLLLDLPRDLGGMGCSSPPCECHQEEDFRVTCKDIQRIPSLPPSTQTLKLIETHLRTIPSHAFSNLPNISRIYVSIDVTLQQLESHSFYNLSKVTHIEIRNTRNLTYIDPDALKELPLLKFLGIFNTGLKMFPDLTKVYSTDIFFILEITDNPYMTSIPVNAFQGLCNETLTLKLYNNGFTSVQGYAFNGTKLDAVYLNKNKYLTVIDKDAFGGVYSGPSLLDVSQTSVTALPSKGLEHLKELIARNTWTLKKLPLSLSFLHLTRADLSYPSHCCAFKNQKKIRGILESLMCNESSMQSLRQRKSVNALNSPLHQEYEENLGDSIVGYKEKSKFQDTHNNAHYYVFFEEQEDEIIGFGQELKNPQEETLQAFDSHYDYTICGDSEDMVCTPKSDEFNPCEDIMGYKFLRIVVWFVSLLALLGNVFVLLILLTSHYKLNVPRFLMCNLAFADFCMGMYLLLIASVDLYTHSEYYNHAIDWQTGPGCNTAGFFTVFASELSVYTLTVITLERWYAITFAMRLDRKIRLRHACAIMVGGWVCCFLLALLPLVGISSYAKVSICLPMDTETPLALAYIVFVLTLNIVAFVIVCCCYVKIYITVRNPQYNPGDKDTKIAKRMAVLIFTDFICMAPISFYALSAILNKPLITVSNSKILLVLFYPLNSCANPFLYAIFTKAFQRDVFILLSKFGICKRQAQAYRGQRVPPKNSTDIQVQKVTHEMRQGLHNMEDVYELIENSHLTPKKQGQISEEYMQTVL
SMILES,Potency [1],Potency [2],Potency [3],Potency [4],Potency [5],Potency [6],Potency [7],Potency [8],Potency [9],Potency [10],Potency [11],Potency [12],Potency [13],Potency [14],Potency [15],Potency [16]
CCC(O)CO (stereo unspecified),inactive,inactive,inactive,inactive,inactive,inactive,inactive,inactive,inactive,inactive,,,,,,
Nc1c(S(=O)(=O)O)cc(Nc2ccc(Nc3nc(Cl)nc(Nc4ccc(S(=O)(=O)O)cc4)n3)c(S(=O)(=O)O)c2)c2c1C(=O)c1ccccc1C2=O,,,,,,,,,,,18.8 µM (active),inactive,,,,
Cc1ccc(S(=O)(=O)C(I)I)cc1,61.1 µM (active),39.9 µM (active),48.6 µM (active),34.4 µM (active),27.3 µM (active),inactive,48.6 µM (active),3.06 µM (active),13.8 µM (active),22.5 µM (active),,,inactive,16 µM (active),,
COCCC(=O)OC,inactive,inactive,inactive,inactive,inactive,inactive,inactive,inactive,inactive,inactive,,,,,,
CC(CC(C)(C)C)CC(C)(C)CC(C)(C)C (stereo unspecified),inactive,inactive,inactive,inactive,inactive,inactive,inactive,inactive,inactive,inactive,,,,inactive,inactive,
CCc1cccc(C)c1N(C(=O)CS(=O)(=O)O)C(C)COC (stereo unspecified),inactive,inactive,inactive,inactive,inactive,inactive,inactive,inactive,inactive,inactive,,,,inactive,inactive,
CCn1c2ccccc2c2ccccc21,inactive,inactive,inactive,inactive,inactive,27.3 µM (active),inactive,inactive,inactive,inactive,,,,inactive,inactive,
[Cl][Sc]([Cl])[Cl],inactive,28.3 µM (active),inactive,inactive,inactive,inactive,inactive,inactive,inactive,inactive,,,inactive,inactive,inactive,
CN[C@H]1CC[C@@H](c2ccc(Cl)c(Cl)c2)c2ccc(S(N)(=O)=O)cc21,68.6 µM (active),inactive,61.1 µM (active),61.1 µM (active),61.1 µM (active),inactive,61.1 µM (active),,,113 µM (active),,,inactive,,inactive,
NC(=O)c1ccccc1Cl,inactive,inactive,inactive,inactive,,inactive,inactive,,inactive,inactive,,,inactive,inactive,inactive,
Oc1ccc2c(c1)CCC2,inactive,inactive,inactive,inactive,inactive,,inactive,,inactive,,,,inactive,inactive,inactive,inactive
NCc1ccco1,inactive,inactive,inactive,inactive,,inactive,inactive,inactive,inactive,inactive,,,,inactive,inactive,

# Source: PubChem BioAssay (Tox21)
